Experimental findings from PubChem BioAssay (NCI) are described below.

What all share (experiment): NCI-60 one-dose screen, 48 h (100 = growth as untreated, 0 = no growth, -100 = all killed)
Holding throughout (conditions): 10 µM unless noted

The subject of test [1] is T-47D breast.
Test [2] deals with BT-549 breast.
The subject of test [3] is MDA-MB-435 melanoma.
Test [4] deals with SW-620 colon.
Test [5] has as its system MCF7 breast.
Test [6] concerns HCT-116 colon.
Test [7] deals with HCC-2998 colon.
The subject of test [8] is KM12 colon.

The panel holds about 83,000 compounds, 20% with a hit somewhere; the sample as a whole holds those more often.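 Note: values are percent growth. 100 is the growth of untreated cells, values between 100 and 0 indicate rising inhibition; between -100 and 0 indicates cell death.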 Values without a mark were called inactive. Calls of active or inactive are those of the source. How the source made its calls: active means growth percent below 10; inactive means the rest.

Consider `O=C1CCCN1C1CCN2CCCc3cccc1c32` (centres undefined), for which the growth in test [1] is 94.1%; in test [2], 134%; in test [3], 108%; in test [4], 108%; in test [5], 96.9%; in test [6], 101%. The values for the growth in test [7] and in test [8] were 105% and 109%, respectively.

Regarding `CS(=O)(=O)c1ccc(Cl)c([N+](=O)[O-])c1`, the growth is 104% in test [1]; 111% in test [2]; 99.1% in test [3]; 67.9% in test [4]; 107% in test [5]; 105% in test [6]. Besides, the growth was 109% in test [7] and 75.3% in test [8].

Take `CC1OC(n2c3ccccc3c3c4c(c5c6ccccc6[nH]c5c32)C(=O)N(CCN[C@H]2CCC[C@@H]2N)C4=O)CC(O)C1O` (some centres undefined): the growth was 29% in test [1]; 46.9% in test [2]; 29.2% in test [3]; 17.4% in test [4]; 6.49% (active) in test [5]; 24.6% in test [6]. Besides, the figures for the growth in test [7] and in test [8] were 17% and 20.2%, respectively.

Turning to `CC(C)CCC(=O)[C@@H](C)[C@H]1[C@@H](OC2OCC(O)C(O)C2NS(C)(=O)=O)C[C@H]2[C@@H]3CC=C4C[C@@H](O)CC[C@]4(C)[C@H]3CC[C@]12C` (some centres undefined), the growth is 43.6% in test [1]; 22% in test [2]; 1.92% (active) in test [3]; 11.9% in test [4]; 17.1% in test [5]; 24.9% in test [6]. The values for the growth in test [7] and in test [8] were 67.2% and 47%, respectively.

`CCOCCNc1ccc(S(=O)(=O)c2ccc(N)cc2)cc1N`: the growth was 99.8% in test [1]; 107% in test [2]; 105% in test [3]; 102% in test [4]; 113% in test [5]; 102% in test [6]. The growth is 101% in test [7] and 99.3% in test [8].

In the case of `C=CCCCCOc1cccc(/C=C2\N=C3SCCCN3C2=O)c1`, the growth in test [1] is -2.85% (active); in test [2], 94.4%; in test [3], 106%; in test [4] it was 103%; in test [5], 88.9%; in test [6] it was 86.2%. Also, the growth in test [7] is 100%; in test [8], 98.4%.

For the molecule `CCN1C(=O)/C(=C/N2N=C(c3ccc(Cl)cc3)CC2c2ccc(OC)cc2)SC1=S` (centres undefined), the growth was 70.1% in test [1]; 85.1% in test [2]; 97.1% in test [3]; 97.6% in test [4]; 82.4% in test [5]; 85.8% in test [6]. Moreover, the growth in test [7] is 97.7%; in test [8], 97.6%.

For `CS(=O)(=O)c1ccc(C(=O)N/N=C/c2cccc3ccccc23)cc1`, the growth in test [1] was 85.3%; in test [2] it was 87.6%; in test [3], 17.1%; in test [4], 63.2%; in test [5], 44.9%; in test [6], 61.8%. Moreover, the growth was 84.5% in test [7] and 50.8% in test [8].

For `O=C(/C=C/c1ccc(F)cc1)N1CCN(C(=O)/C=C/c2ccc(C(F)(F)F)cc2)CC1`, the growth in test [1] is 113%; in test [2], 115%; in test [3], 104%; in test [4] it was 106%; in test [5] it was 98.2%; in test [6] it was 98%. The growth in test [7] is 102%; in test [8], 108%.

Turning to `NC(CCC(=O)NC(CS)C(=O)NCC(=O)O)C(=O)O` (centres undefined), the growth in test [1] is 107%; in test [2], 119%; in test [3] it was 106%; in test [4] it was 103%; in test [5], 103%; in test [6], 114%. The growth is 60% in test [7] and 108% in test [8].

As to `COc1cc(CN2CCC(N3CCCC3=O)c3ccccc32)cc(OC)c1OC` (centres undefined), the growth in test [1] was 68.3%; in test [2], 124%; in test [3] it was 90.4%; in test [4], 92.3%; in test [5], 70.9%; in test [6], 68.8%. The figures for the growth in test [7] and in test [8] were 93.2% and 97.1%, respectively.

Take `Nc1nc(NC2CC2)cc(-c2cccc(Cl)c2Cl)n1`: the growth is 32.2% in test [1]; 54.7% in test [2]; -12.2% (active) in test [3]; 21.5% in test [4]; 20.3% in test [5]; 42.2% in test [6]. In addition, the growth was 55.8% in test [7] and 47.8% in test [8].

Take `CC1=C(/C=C/C(C)=C/C=C(C(=O)O)\C(C)=C\C(=O)O)C(C)(C)CCC1`: the growth was 101% in test [1]; 100% in test [2]; 116% in test [3]; 108% in test [4]; 93.8% in test [5]; 105% in test [6]. In addition, the growth was 108% in test [7] and 110% in test [8].

Take `COc1cnc2c(c1)C(=O)c1c-2n(CCCNC(C)C)c(=O)c2cc(Cl)ccc12`: the growth in test [1] was -84.3% (active); in test [2], 30.9%; in test [3], -94.6% (active); in test [4] it was -81.7% (active); in test [5], -58.6% (active); in test [6], -92.4% (active). Further, the growth in test [7] was -52.1% (active); in test [8], -71.7% (active).

Regarding `COc1ccc([C@H]2c3[nH]c4ccccc4c3C[C@H]3C(=O)N(CCCCCCC(=O)NO)CC(=O)N23)cc1`, the growth in test [1] was 7.57% (active); in test [2] it was 62.4%; in test [3], 24.6%; in test [4] it was 4% (active); in test [5], 29.9%; in test [6], 10.4%. Besides, the growth in test [7] is 6.81% (active); in test [8] it was 49.8%.

Regarding `NS(=O)(=O)c1ccc(CCn2c(SCC(=O)N/N=C/c3cc4ccccc4[nH]3)nc3ccccc3c2=O)cc1`, the growth in test [1] was 45.2%; in test [2] it was 74.3%; in test [3], 45.9%; in test [4] it was 71.9%; in test [5], 37.7%; in test [6] it was 29.6%. Besides, the growth is 88% in test [7] and 50% in test [8].

Consider `CCC1=CC2CN(C1)Cc1c([nH]c3ccccc13)[C@@](C(=O)OC)(c1cc3c(cc1OC)N(C)[C@H]1[C@@](O)(C(=O)OC)[C@H](OC(C)=O)[C@]4(CC)C=CCN5CC[C@]31[C@@H]54)C2` (some centres undefined), for which the growth in test [1] was 76.1%; in test [2] it was -27.2% (active); in test [3] it was 2.28% (active); in test [4], 29.1%; in test [5] it was 8.05% (active); in test [6], -9.83% (active). Besides, the growth is -36% (active) in test [7] and 0.29% (active) in test [8].

`COc1ccc(NC(=O)c2sc3c(=O)[nH]c(C(F)(F)F)nc3c2C)cc1`: the growth in test [1] was 89.7%; in test [2], 103%; in test [3], 103%; in test [4], 112%; in test [5] it was 84.3%; in test [6], 100%. Moreover, the growth was 111% in test [7] and 106% in test [8].

As to `CCOC(=O)c1ccc(NC(=O)CSC(N)=O)cc1`, the growth in test [1] was 131%; in test [2], 93.8%; in test [3], 113%; in test [4], 103%; in test [5], 99.3%; in test [6] it was 87.9%. The growth in test [7] was 105%; in test [8], 111%.

On to `CSC1=N/C(=C\c2cccc(OCc3ccc(Cl)cc3)c2)C(=O)N1`, for which the growth in test [1] is 59.4%; in test [2] it was 88.1%; in test [3], 80.6%; in test [4], 88.1%; in test [5], 83%; in test [6] it was 88.8%. Also, the figures for the growth in test [7] and in test [8] were 93% and 79.8%, respectively.

Turning to `N/C(=C\C(=O)n1nc(-c2ccccc2)cc1N)c1ccccc1`, the growth in test [1] is 47%; in test [2], 30.1%; in test [3] it was -0.658% (active); in test [4], 36.1%; in test [5] it was 35%; in test [6], 27.4%. The growth in test [7] was 43.9%; in test [8], 30%.

Regarding `COc1ccc(-c2cc(C(=O)Nc3ccc(C)cc3)nc3[nH]c(=O)sc23)cc1`, the growth in test [1] was 58.7%; in test [2] it was 75.9%; in test [3], 65.5%; in test [4] it was 77.2%; in test [5], 71.6%; in test [6], 66.2%. Besides, the growth in test [7] was 76.7%; in test [8], 67.4%.

As to `COc1ccccc1/C=C/C(=O)CCC(=O)O`, the growth in test [1] was 93.1%; in test [2] it was 113%; in test [3], 108%; in test [4], 107%; in test [5], 102%; in test [6], 101%. Also, the growth in test [7] and in test [8] was 114% each time.

For the molecule `C=C(C)[C@@H]1CC[C@]2(C(=O)NS(=O)(=O)c3ccccc3)CC[C@]3(C)[C@H](CC[C@@H]4[C@@]5(C)CC[C@H](OC(=O)NS(=O)(=O)c6ccccc6)C(C)(C)[C@@H]5CC[C@]43C)[C@@H]12`, the growth is 1.6% (active) in test [1]; -0.983% (active) in test [2]; 12.8% in test [3]; 16.6% in test [4]; 2.66% (active) in test [5]; -44.1% (active) in test [6]. For the same molecule, the growth was -8.69% (active) in test [7] and 4.05% (active) in test [8].

With `COc1cc(C2C(C#N)=C(N)Oc3cc4c(cc32)OCO4)cc2c1OCO2` (centres undefined), the growth in test [1] is 53.7%; in test [2], 34.8%; in test [3], -50.6% (active); in test [4], 29%; in test [5], 16.6%; in test [6] it was 11%. Further, the growth was 14.7% in test [7] and 10.9% in test [8].

With `O=C(Nc1ccccc1)c1cc2ccccc2s1`, the growth was 38.1% in test [1]; 95.9% in test [2]; 109% in test [3]; 101% in test [4]; 46.8% in test [5]; 75.8% in test [6]. For the same molecule, the growth is 48.9% in test [7] and 29.8% in test [8].

As to `Oc1ccc(-c2nc3ccccc3s2)cc1CN(Cc1ccccn1)Cc1ccccn1`, the growth in test [1] is 12.8%; in test [2], 18.5%; in test [3], 26.6%; in test [4], 20.1%; in test [5], 14.8%; in test [6], 15.5%. In addition, the values for the growth in test [7] and in test [8] were 5.52% (active) and 24.8%, respectively.

Consider `COC(=O)OC1C(O[C@H]2C[C@H]3[C@@H]4CC=C5C[C@@H](O)CC[C@]5(C)[C@H]4CC[C@]3(C)[C@H]2[C@H](C)C(=O)CCC(C)C)OCC(O)C1OC1OCC(O)C(O)C1OC(=O)c1ccc(OC)cc1` (some centres undefined), for which the growth in test [1] was -5.41% (active); in test [2], 6.19% (active); in test [3], -15.3% (active); in test [4], -55.9% (active); in test [5], -8.41% (active); in test [6], 5.29% (active). Moreover, the growth in test [7] is 53.7%; in test [8], 39.2%.
